Bioassay records from PubChem.
Rows were chosen to be rich in hits. Some 6.3% of all compounds tested hit in one or more screens of this group.
Abs 340nm: compound light absorbance at 340 nm, profiling panel, artefact control, biochemical, MLSMR library, data from PS, PMK, MK assays; fold change at 10 µM; AID 708, 2007; compound absorbance at 340 nm, fold over control; 65,000 tested, under 10 active;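 active means at 10 µM dose, initial 340 nm absorbance at least 2 fold that of control wells; inactive means change under 2 fold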;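 further: initial absorbance extrapolated from kinetic A340 decline of NADH oxidation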
Spn DPM-DC inh: S. pneumoniae DPM-DC inhibitors, primary screen, biochemical, PK/LDH-coupled NADH fluorescence. diphosphomevalonate decarboxylase (Streptococcus pneumoniae D39). purified DPM-DC. calls only at 10 µM. hit rate 0.49% among 65,000;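 active means the 320 compounds with the highest percent inhibition in the single-dose primary screen, excluding strongly autofluorescent ones, cut at about 32% in these data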;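 further: kinetic rate of NADH fluorescence loss reporting ADP formed by the decarboxylase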
NADH coupling: inhibitors of PK/LDH coupling enzymes, profiling panel, artefact control, biochemical, MLSMR library; AID 774, 2007; hit rate 0.02% among 65,000; coupled PK/LDH NADH assays, four targets; IC50, µM (series often up to 10 µM);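 active means single-dose screening hits from any of four coupled enzyme assays that gave an IC50 when retested across doses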;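 further: the DPM-DC format reads NADH fluorescence rather than 340 nm absorbance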
Fluor 339 460: intrinsic fluorescence of library compounds, ex339/em460 – biochemical, MLSMR library, data from DPM-DC assay, artefact control, profiling panel; compound autofluorescence, ex339/em460 nm, NADH buffer; hits give high values; 1 = no-compound wells, NADH background; fluorescence fold increase at 10 µM; hit rate 5.5% among 65,000; AID 709, 2007;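 active means at 10 µM, mean starting fluorescence two-fold or more over control wells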;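 further: signal is the first read of a kinetic run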
MK inhibit: S. pneumoniae MK inhibitors, primary screen, biochemical, PK/LDH-coupled NADH absorbance; mevalonate kinase [Streptococcus pneumoniae D39]; purified MK, PK/LDH-coupled NADH absorbance 340 nm; inhibition, % at 10 µM; hit rate 0.48% among 65,000;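 active means ranked among the strongest by inhibition in the single 10 µM screen, a fixed top-ranked set picked for dose follow-up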
PMK inhibit: S. pneumoniae PMK inhibitors, primary screen, biochemical, mevalonate pathway, pilot trial included | hit rate 0.49% among 65,000 | inhibition, % at 10 µM | AID 539, 2006 | purified PMK, PK/LDH-coupled NADH absorbance 340 nm | phosphomevalonate kinase (Streptococcus pneumoniae D39);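 active means top-ranked compounds by inhibition in the single 10 µM screen, taking a fixed number of the strongest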
Numbers stand for hits; [ ] = remark or other dose.

How did Cc1ccc2cc(CN(CCN3CCCC3)C(=O)Nc3ccccc3)c(=O)[nH]c2c1C do in these assays?
Abs 340nm: inactive; Spn DPM-DC inh: inactive; NADH coupling: inactive; Fluor 339 460: inactive; MK inhibit: inactive; PMK inhibit: inactive

How did CC(=O)Nc1ccc(-n2c(C)nc(=O)c(-c3ccccc3)c2C)cc1 do in these assays?
Abs 340nm: inactive; Spn DPM-DC inh: inactive; NADH coupling: inactive; Fluor 339 460: inactive; MK inhibit: inactive; PMK inhibit: inactive

What do the screens show for `CCCCNC(=O)c1cc2c(=O)n3cccc(C)c3nc2n(CCN2CCOCC2)c1=N`?
Abs 340nm: inactive; NADH coupling: inactive; Fluor 339 460: 3.77; MK inhibit: inactive; PMK inhibit: inactive

Results for NC(=O)c1ccsc1NC(=O)COc1ccccc1 ?
Abs 340nm: inactive; Spn DPM-DC inh: inactive; NADH coupling: inactive; Fluor 339 460: inactive; MK inhibit: inactive; PMK inhibit: inactive

Results for N#Cc1cn(-c2ccccc2)nc1-c1cc2ccccc2oc1=O ?
Abs 340nm: inactive; NADH coupling: inactive; Fluor 339 460: 2.4; MK inhibit: inactive; PMK inhibit: inactive

Results for Cc1nc2oc3c(NCC4CCCO4)ncnc3c2c2c1COC(C)(C)C2 (configuration not stated) ?
Abs 340nm: inactive; Spn DPM-DC inh: active; NADH coupling: inactive; Fluor 339 460: 2.1; MK inhibit: inactive; PMK inhibit: inactive

Results for Cc1ccc(Cn2c(=N)c(C(=O)NCc3ccco3)cc3c(=O)n4ccccc4nc32)cc1 ?
Abs 340nm: inactive; Spn DPM-DC inh: inactive; NADH coupling: inactive; Fluor 339 460: inactive; MK inhibit: inactive; PMK inhibit: inactive

What do the screens show for `Cc1cc(C)c(S(=O)(=O)N2CCN(c3nc4c(c(=O)n(C)c(=O)n4C)n3C)CC2)c(C)c1`?
Abs 340nm: inactive; Spn DPM-DC inh: inactive; NADH coupling: inactive; Fluor 339 460: inactive; MK inhibit: inactive; PMK inhibit: inactive

What do the screens show for `COc1ccc2[nH]c(=O)c(CN(C)C(=O)C3CCCCC3)cc2c1`?
Abs 340nm: inactive; NADH coupling: inactive; Fluor 339 460: 3.5; MK inhibit: inactive; PMK inhibit: inactive

What do the screens show for `Cc1cc(=O)oc2cc(OCC(O)CN3CCc4ccccc4C3)ccc12` (configuration not stated)?
Abs 340nm: inactive; NADH coupling: inactive; Fluor 339 460: 4.2; MK inhibit: inactive; PMK inhibit: inactive

Results for c1nc2sc3c(c2c2nnnn12)CCC3 ?
Abs 340nm: inactive; NADH coupling: inactive; Fluor 339 460: 2.1; MK inhibit: inactive; PMK inhibit: inactive

What do the screens show for `C=CCn1c(-c2ccccc2)nc2nc3ccccc3nc21`?
Abs 340nm: inactive; NADH coupling: inactive; Fluor 339 460: 2.1; MK inhibit: inactive; PMK inhibit: inactive

What do the screens show for `Cc1cc(C)n2nc3nc(N4CCCC4)nc(-c4ccccc4)c3c2n1`?
Abs 340nm: inactive; Spn DPM-DC inh: inactive; NADH coupling: inactive; Fluor 339 460: 3.16; MK inhibit: inactive; PMK inhibit: inactive

Results for COc1ccc2[nH]c(=O)c3c(c2c1)OC(C)(C)C=C3 ?
Abs 340nm: inactive; Spn DPM-DC inh: inactive; NADH coupling: inactive; Fluor 339 460: 2.5; MK inhibit: inactive; PMK inhibit: inactive

What do the screens show for `COCCCNc1nc2ccccc2nc1NS(=O)(=O)c1cccs1`?
Abs 340nm: inactive; Spn DPM-DC inh: inactive; NADH coupling: inactive; Fluor 339 460: inactive; MK inhibit: inactive; PMK inhibit: inactive

How did CC(CCc1ccccc1)NC(=O)C1CCN(S(=O)(=O)c2cnc[nH]2)CC1 (configuration not stated) do in these assays?
Abs 340nm: inactive; Spn DPM-DC inh: inactive; NADH coupling: inactive; Fluor 339 460: inactive; MK inhibit: inactive; PMK inhibit: inactive

What do the screens show for `COc1cc(NC(=O)c2cc3c(=O)n(C)c4ccccc4c3n2C)cc(OC)c1OC`?
Abs 340nm: inactive; NADH coupling: inactive; Fluor 339 460: 2; MK inhibit: inactive; PMK inhibit: inactive

What do the screens show for `Cc1cc(C(=O)COc2ccc3ccc(=O)oc3c2)c(C)n1Cc1cccs1`?
Abs 340nm: inactive; Spn DPM-DC inh: inactive; NADH coupling: inactive; Fluor 339 460: 2.6; MK inhibit: inactive; PMK inhibit: inactive

How did COc1ccc2[nH]c(=O)c(CN(Cc3cccnc3)C(=O)Nc3ccccc3)cc2c1 do in these assays?
Abs 340nm: inactive; Spn DPM-DC inh: inactive; NADH coupling: inactive; Fluor 339 460: 2.5; MK inhibit: inactive; PMK inhibit: inactive

What do the screens show for `CCOC(=O)N1CCN(C(=O)Nc2ccc3nc(-c4ccccn4)c(-c4ccccn4)nc3c2)CC1`?
Abs 340nm: inactive; NADH coupling: inactive; Fluor 339 460: 2.18; MK inhibit: inactive; PMK inhibit: inactive

What do the screens show for `COc1ccccc1C1C=C(c2ccc(Cl)cc2)Nc2nc(NS(C)(=O)=O)nn21` (configuration not stated)?
Abs 340nm: inactive; NADH coupling: inactive; Fluor 339 460: 4; MK inhibit: inactive; PMK inhibit: inactive

Results for CCn1c(Oc2ccc(Oc3ncc(Cl)cc3Cl)cc2)nc2c1c(=O)n(C)c(=O)n2C ?
Abs 340nm: inactive; Spn DPM-DC inh: inactive; NADH coupling: inactive; Fluor 339 460: inactive; MK inhibit: inactive; PMK inhibit: inactive

What do the screens show for `Cc1ccc2nc(Nc3ccccc3)c(/C=N/O)c(=O)n2c1`?
Abs 340nm: inactive; Spn DPM-DC inh: inactive; NADH coupling: inactive; Fluor 339 460: inactive; MK inhibit: inactive; PMK inhibit: inactive

Results for CCOC(=O)N1CCN(C(=O)c2cc(C)c3c(C)nn(-c4ccccc4)c3n2)CC1 ?
Abs 340nm: inactive; Spn DPM-DC inh: inactive; NADH coupling: inactive; Fluor 339 460: inactive; MK inhibit: inactive; PMK inhibit: inactive

How did CCCCOc1ccc(C(=O)OC(C)CN(C)C)cc1 (configuration not stated) do in these assays?
Abs 340nm: inactive; NADH coupling: inactive; Fluor 339 460: 5; MK inhibit: inactive; PMK inhibit: inactive

How did Cc1cc(C)cc(OCc2ccc(C(=O)O)o2)c1 do in these assays?
Abs 340nm: inactive; Spn DPM-DC inh: inactive; NADH coupling: inactive; Fluor 339 460: inactive; MK inhibit: inactive; PMK inhibit: inactive

Results for N#CC1(C#N)C2=C(CCCC2)NC(c2ccccc2)C1(C#N)C#N (configuration not stated) ?
Abs 340nm: inactive; Spn DPM-DC inh: inactive; NADH coupling: inactive; Fluor 339 460: inactive; MK inhibit: inactive; PMK inhibit: inactive

Results for CC(NS(=O)(=O)c1ccccc1)C(N)=O (configuration not stated) ?
Abs 340nm: inactive; Spn DPM-DC inh: inactive; NADH coupling: inactive; Fluor 339 460: inactive; MK inhibit: inactive; PMK inhibit: inactive

How did CN(C)S(=O)(=O)c1ccc(N2CCOCC2)nc1 do in these assays?
Abs 340nm: inactive; Spn DPM-DC inh: inactive; NADH coupling: inactive; Fluor 339 460: inactive; MK inhibit: inactive; PMK inhibit: inactive

How did Cc1ccc(-c2c3c(=O)n(C)c(=O)n(C)c3c3c(C)cc(C)nn23)cc1 do in these assays?
Abs 340nm: inactive; Spn DPM-DC inh: inactive; NADH coupling: inactive; Fluor 339 460: inactive; MK inhibit: inactive; PMK inhibit: inactive
